# Sampled rows, rich in hits. Any-hit rate of the full collection: about 3%.
# PNC assembly inh: inhibitors of perinucleolar compartment assembly; hit rate 3.1% among 140,000; activity change (PNC), negative = inhibition, % at 10 µM; PC3M PTB-GFP, PNC prevalence imaging, 16 h; hits give low values;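 active = readout at or below -70, meaning at least 70% loss of cells showing the perinucleolar compartment, a nuclear body marking cancer cells; inconclusive = readout between -30 and a set limit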;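 note: plate controls were DMSO wells for no effect and camptothecin positive control wells for full effect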
#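 Compounds are pinned in duplicate onto adhered PC3M cells stably expressing GFP-tagged PTB and incubated 16 h at 37 C. Cells are then fixed, nuclei stained with Hoechst, and PNC-positive cells counted.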
# 12-hLO inh: 12-hLO (ALOX12) enzyme inhibition | Potency, µM (highest dose often 57.1 µM), for inactives: at the top dose activity change, negative = inhibition, hits mostly inhibitors | hit rate 0.12% among 150,000 | P18054 | purified 12-hLO, xylenol orange hydroperoxide absorbance; note: potency is the fitted concentration of half-maximal effect; nearly all actives have a fitted effect of over 55% in size
# Target sequence (P18054 whole entry, looked up): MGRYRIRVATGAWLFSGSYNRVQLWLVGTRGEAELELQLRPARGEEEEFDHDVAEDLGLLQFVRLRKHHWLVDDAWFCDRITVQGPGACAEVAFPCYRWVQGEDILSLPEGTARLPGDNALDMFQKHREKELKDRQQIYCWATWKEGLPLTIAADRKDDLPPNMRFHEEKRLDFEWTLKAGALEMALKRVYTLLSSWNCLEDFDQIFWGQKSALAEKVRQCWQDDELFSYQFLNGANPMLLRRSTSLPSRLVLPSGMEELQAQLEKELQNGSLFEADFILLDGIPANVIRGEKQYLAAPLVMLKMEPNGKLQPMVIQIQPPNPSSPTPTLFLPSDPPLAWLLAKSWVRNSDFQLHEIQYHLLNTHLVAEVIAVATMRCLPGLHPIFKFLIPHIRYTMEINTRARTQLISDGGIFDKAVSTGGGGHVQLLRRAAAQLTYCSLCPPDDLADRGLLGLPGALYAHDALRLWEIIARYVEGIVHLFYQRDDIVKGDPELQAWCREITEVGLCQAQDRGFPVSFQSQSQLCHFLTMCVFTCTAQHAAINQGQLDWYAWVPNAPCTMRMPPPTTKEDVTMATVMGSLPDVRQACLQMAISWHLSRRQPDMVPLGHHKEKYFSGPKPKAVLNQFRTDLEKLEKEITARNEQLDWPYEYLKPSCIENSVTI
#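 150 nM 12hLO, 25 mM Hepes pH 7.0 + 0.01% Triton X-100; cpd preinc 15 min RT; 40 uM arachidonic acid, 30 min RT; Fe-XO 30 min; A573/A405 ratio as read-out.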
# IMPase inh: cell-permeable inhibitors of inositol monophosphatase (IMPase); CHO-M1 cells, IP1 accumulation, HTRF TR-FRET ratio; inhibition (IP1 accumulation), % at 46.1 µM; 120,000 tested, under 10 active; AID 901; active = well fitted curve in the direction sought with a large enough effect in the signal ratio, not every such curve was filed as active; inconclusive = small, poorly fitted or top-dose-only effect, or a change in a side signal; inactive = no such curve, though single readings can be large or run the other way; the % refers to the signal ratio;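 note: cells stimulated with carbachol in lithium chloride buffer; plate controls were DMSO basal wells for no effect and reference inhibitor wells for full effect; higher means more IMPase inhibition seen as more IP1 and lower FRET ratio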
#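 Seeded CHO-M1 cells were dosed with compound at up to 46 uM, stimulated with carbachol for 30 min, then lysed in IP-One detection reagents. Higher IP1 lowers the TR-FRET signal.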
# ALOX15B inhib: 15-hLO-2 (ALOX15B) enzyme inhibition | O15296 | purified 15hLO-2, xylenol orange hydroperoxide absorbance | Potency, µM (highest dose often 57.1 µM), without a hit: top-dose activity change, negative = inhibition, hits mostly inhibitors | hit rate 0.56% among 110,000 | AID 881; note: potency is the fitted concentration of half-maximal effect; nearly all actives have a fitted effect of over 60% in size
#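 Purified human 15hLO-2 (50 nM final) preincubated with compounds 15 min at room temperature in 25 mM Hepes pH 7.5, 0.01% Triton X-100, then 45 uM arachidonic acid added for 90 min; hydroperoxide detected via ferrous/xylenol orange, 573/405 nm absorbance ratio.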
# * marks the source's active call; other numbers are inactive results; ? = inconclusive; . = not tested or not shown; [ ] = remark or other dose. Unless noted, calls come from the whole dose curve; as a rule, active = well fitted curve in the direction sought with a large enough effect; inconclusive = small, poorly fitted or top-dose-only effect, or another doubt; inactive = no such curve, though single readings can be large; an effect the other way counts as inactive or inconclusive. Unless noted, % is set by controls: 0 for no effect and ±100 for the full control effect.
SMILES,PNC assembly inh,12-hLO inh,IMPase inh,ALOX15B inhib
C(=Nc1ccc(Nc2ccccc2)cc1)c1ccc2ccccc2c1,-83*,?,16,.
CCCCOc1ccc(-c2nc(=S)[nH][nH]2)cc1,?,-21%,2,?
O=c1cnc2cnc(Oc3cccc(Cl)c3)nc2n1C[C@H]1CCCO1,.,.,.,-2%
CC(C)(C)N1C(=O)Cc2c1nc(N)c1c(N)nc(N3CCCCC3CO)c(C#N)c21 (configuration not stated),-16,?,-1,25µM*
CC(=O)c1c(C)nc2cc(Cl)ccc2c1N,-95*,1%,-11,5%
O=C(c1ccccc1C(=O)N1CCN(c2ccccc2)CC1)N1CCN(c2ccccc2)CC1,-9,0%,5,-3%
Cc1ccc(CNc2nc3c([nH]2)c(=O)n(C)c(=O)n3C)cc1,1,-4%,8,29%
O=C(c1ccc(Cn2cc(Br)cn2)o1)n1cccn1,-83*,-7%,11[1.84 µM],-20%[11.4 µM]
CC1CN(C(=O)N(C)C)CCN1C(=O)N(C)C (configuration not stated),-127*,-2%,5,-1%
CCOc1ccc(Br)cc1S(=O)(=O)Nc1ccc(C(=O)Nc2ccccc2OC)cc1,?,-2%,.,.
Cn1nnnc1SCC(=O)Nc1ccc(Br)cc1Cl,-100*,-2%,-1,.
Cc1ccc(NC(=O)NC2CCCCC2)cc1Cl,?,1%,4,-12%
COc1ccc(-c2c3c(=O)n(C)c(=O)n(C)c3cn2-c2ccccc2)cc1,-91*,-2%,-4,-22%
CCOC(=O)CC(=O)CSc1nc2c(sc(=S)n2-c2ccc(OCC)cc2)c(=O)[nH]1,-8,-14%,.,.
COc1ccccc1CNc1ncnc2c1nnn2Cc1ccccc1,18,-9%,2,11%
Cc1nn(Cc2ccc(Cl)cc2)c(C)c1NC(=O)c1ccc([N+](=O)[O-])cc1,-84*,2%,3,.
CC(=O)Nc1ccc(N=Nc2ccccc2)cc1,-19,1%,.,.
CN(C)CC1CCCCC1C1(O)c2ccccc2CSc2sccc21 (configuration not stated),-11,-7%,15,.
CCN(CC)c1ccc2cc(C(N)=O)c(=O)oc2c1,-105*,-3%,4,.
Cc1c(C(=O)NCc2ccc3c(c2)OCO3)oc2ccc(S(=O)(=O)N3CCC(C)CC3)cc12,-100*,-5%,0,.
CC(=O)Nc1cccc(NC(C)=O)n1,-119*,2%,0,.
CC1=C(C(=O)Nc2ccc([N+](=O)[O-])cc2)C(c2cccc(C(F)(F)F)c2)NC(=S)N1c1ccccc1 (configuration not stated),30,22µM*,-3,?
COc1cccc(-c2nnc3sc(-c4cccs4)nn23)c1,?,9%,7,-7%
O=C(COC(=O)[C@H](Cc1ccccc1)NC(=O)c1ccco1)NC(c1ccccc1)c1ccccc1,?,-2%,4,3%
CC1CCN(S(=O)(=O)c2ccc(NC(=O)Cn3nnc(-c4ccccc4)n3)cc2)CC1,-100*,-5%,3,-22%
SMILES,PNC assembly inh,12-hLO inh,IMPase inh,ALOX15B inhib
CCCCNC(=O)CSc1nnc(-c2ccc(S(=O)(=O)N3CCCC3)cc2)n1C,-100*,-3%,1,.
CCCCN(C)C1=CC2=CC(=C(C#N)C#N)CCC2CC1 (configuration not stated),-83*,-4%,.,.
Cc1ccc2[nH]c(=O)c(CNC(C)(C)C)cc2c1,-107*,-6%,-2,21%
N#CCCn1cc(/C=N/NC(=O)c2ccncc2)c(-c2ccccc2)n1,-84*,-2%,4,6%
Cn1c(=O)n(C)c2cc(N3CCOCC3)c(NC(=O)c3ccc(Cl)cc3)cc21,.,.,-5,.
CCOC(=O)C1=NN(c2ccccc2)C(=O)/C1=C\c1ccc(N(C)C)cc1,-3,-2%,-2,6%
CCCCC/C=C\C[C@H](O)/C=C\c1cccc(C[C@H](O)CCCCO)n1,.,-16%,17,-19%
COc1ccc(S(=O)(=O)NC2(C(F)(F)F)N=C(c3ccccc3)NC2=O)cc1 (configuration not stated),-113*,0%,.,.
CC(C)n1nnc2c(=O)oc3ccccc3c21,-4,0%,.,.
COc1ccc(CC(=O)c2ccc(OC)c(OC)c2)cc1,-13,-5%,.,.
C[N+]1(C)CCc2cc3c(cc2[C@@H]1[C@@H]1C(=O)Oc2c1ccc1c2OCO1)OCO3,.,-7%,1,12%
COC(=O)c1ccc(C(=O)OC)c(-n2c(=O)c3ccccc3c3ccccc3c2=O)c1,-21,0%,?,.
S=C(NCc1cccc(Cl)c1)NC1CCCCC1,-109*,?,.,.
COc1cc(C2CC(=O)n3c(nc4ccccc43)S2)cc(OC)c1OC (configuration not stated),-98*,4%,-5,.
Oc1ccc(Cl)cc1C=Nc1ccccc1Br,25,-6%,.,.
CCCc1nn2c(N)c(/C=C3\C=Nc4ccccc43)c(=O)nc2s1,0,0%,.,.
O=C(O)CCSc1nc2ccccc2s1,?,5%,-8,-9%
CC1=CN2C(=NC(=O)CC2(C)C(=O)N(CC(=O)NC2CCCC2)c2ccccc2C)C=C1 (configuration not stated),-100*,-1%,-12,.
O=C(Nc1ccccc1)N1CCC2(CC1)CCN(C(=O)c1cccc(F)c1)CC2,.,0%,.,6%
Cc1cc(C)n(-c2nc3sc4c(c3c3nnc(SCC(N)=O)n23)CC(C)(C)OC4)n1,-100*,2%,1,.
O=CC(O)C(O)C(O)C(O)CO (configuration not stated),.,1%[0.00818 µM],.,-7%[0.0915 µM]
O=C(c1cccc(Br)c1)c1conc1C(=O)c1ccco1,-114*,1%,.,.
CCCCNC(=S)Nc1ccc2cn[nH]c2c1,-84*,-6%,.,.
CCCn1c(=O)c2c(c3ccccc31)OC(C)C(=O)N2 (configuration not stated),-88*,-6%,-6,2%
COC(=O)c1[nH]c2c(c1C)C(=O)CC(c1cccs1)C2 (configuration not stated),-85*,-3%,-3,-4%
SMILES,PNC assembly inh,12-hLO inh,IMPase inh,ALOX15B inhib
C#C[C@]1(O)CC[C@H]2[C@H]3CCC4=Cc5oncc5C[C@]4(C)[C@@H]3CC[C@]21C,.,-2%,.,-11%
CC(C)OC(=O)CN1CCN(C2c3ccccc3-c3ccccc32)CC1,?,3%,-1,14%
Cc1cc(C)c(OCC(=O)Nc2nnn(C)n2)c(Br)c1,-100*,5%,-4,.
O=C(CSCc1c(Cl)cccc1Cl)Nc1ccc2c(c1)OCCO2,-83*,-3%,.,.
Cc1ccc(C(=O)Nc2cc(-c3nc4ncccc4o3)ccc2C)c(C)c1,.,.,1,.
CC(=O)c1cccc(NC(=O)c2ccc(NS(C)(=O)=O)cc2)c1,-119*,-6%,11,.
